# Reference: PubChem BioAssay (NCATS)
# Records with an inconclusive call do not appear. Entries that show only a call come without a potency. Calls of active or inactive are those of the source. Calls come from the whole dose curve; as a rule, active = well fitted inhibition curve with a large enough effect; inconclusive = small, poorly fitted or top-dose-only effect; inactive = flat fitted curve, though single readings scatter. Bridge positions count the residues as written; N and C are the ends. Square brackets hold non-standard residues; d marks the D form. Peptide text beside a SMILES is read from it. * marks the point of attachment. Ileψ(thiazoline)Cys = CC[C@H](C)[C@H](N)C1=N[C@H](C(=O)*)CS1; d(aIle) = CC[C@H](C)[C@@H](N)C(=O)O; dOrn = NCCC[C@@H](N)C(=O)O
# System: PC15
# Test: qHTS profiling for inhibitors of Plasmodium falciparum proliferation (AID 504749); note: nearly all actives have a fitted effect of over 60% in size
# Settings: P. falciparum in erythrocytes, SYBR Green DNA, 72 h; series mostly up to 12.8 µM
# How it was run: (§1)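 Three-day growth assay of blood-stage parasites in erythrocytes (0.3% parasitemia, 2.5% hematocrit) at 37 C, 5% CO2, quantified by SYBR Green DNA staining after overnight detergent lysis.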
# Potency is the fitted concentration of half-maximal effect.
row,SMILES,Potency
1,C[C@@H]1C[C@H]2[C@@H]3C[C@H](F)C4=CC(=O)C=C[C@@]4(C)[C@]3(F)[C@H](O)C[C@]2(C)[C@@]1(O)C(=O)CO,inactive
2,C[C@H](O)Cn1cnc2c1c(=O)n(C)c(=O)n2C,inactive
3,CCCCC[C@H](O)/C=C\[C@@H]1[C@H](O)CC(=O)[C@@H]1CCCCCCC(=O)O,inactive
4,CC(=C(CCOP(=O)(O)O)SC(=O)c1ccccc1)N(C=O)Cc1cnc(C)nc1N,inactive
5,NC[C@@H]1O[C@@H](O[C@H]2[C@H](O)[C@H](O[C@@H]3O[C@H](CO)[C@@H](O)[C@H](N)[C@@H]3O)[C@@H](N)C[C@H]2N)[C@H](N)C[C@@H]1O,inactive
6,CCc1c(C)[nH]c2c1C(=O)[C@H](CN1CCOCC1)CC2,inactive
7,C=C1c2c(Cl)ccc(O)c2C(O)=C2C(=O)[C@@]3(O)C(O)=C(C(N)=O)C(=O)[C@@H](N(C)C)[C@@H]3[C@@H](O)[C@H]12,inactive
8,CC[C@H](C)[C@H](N)C1=N[C@H](C(=O)N[C@@H](CC(C)C)C(=O)N[C@@H](CCC(=O)O)C(=O)N[C@@H](C(=O)N[C@H]2CCCCNC(=O)[C@@H](CC(N)=O)NC(=O)[C@@H](CC(=O)O)NC(=O)[C@@H](Cc3cnc[nH]3)NC(=O)[C@@H](Cc3ccccc3)NC(=O)[C@@H]([C@@H](C)CC)NC(=O)[C@@H](CCCN)NC2=O)[C@@H](C)CC)CS1 ({Ileψ(thiazoline)Cys}-LE[d(aIle)]K[dOrn][d(aIle)][dF][dH][dD][dN]; lactam 4-C),inactive
9,O=C(N/N=C\c1ccc([N+](=O)[O-])o1)c1ccc(O)cc1,2.82 µM (active)
10,CCOC(=O)O[C@@H](C)OC(=O)[C@@H]1N2C(=O)[C@@H](NC(=O)[C@@H](N)c3ccccc3)[C@H]2SC1(C)C,inactive
11,Cc1ccsc1/C=C\C1=NCCCN1C,inactive
12,O=C(O)COCCN1CCN([C@@H](c2ccccc2)c2ccc(Cl)cc2)CC1,inactive
13,C#C[C@]1(O)CC[C@@H]2[C@H]3CCC4=CCCC[C@@H]4[C@@H]3CC[C@@]21C,inactive
14,CC1(C)[C@@H](OC(=O)CCC(=O)O)CC[C@@]2(C)[C@H]1CC[C@@]1(C)[C@H]2C(=O)C=C2[C@H]3C[C@](C)(C(=O)O)CC[C@]3(C)CC[C@@]21C,inactive
15,C[C@H](CCC(=O)O)[C@H]1CC[C@@H]2[C@@H]3[C@@H](O)C[C@H]4C[C@@H](O)CC[C@@]4(C)[C@H]3CC[C@@]21C,inactive
16,CN1CCO[C@H](c2ccccc2)c2ccccc2C1,inactive

# System: PC26
# Test: as above
# Settings: P. falciparum in erythrocytes, SYBR Green DNA, 72 h; series mostly up to 12.8 µM
# How it was run: as §1
row,SMILES,Potency
1,C[C@@H]1C[C@H]2[C@@H]3C[C@H](F)C4=CC(=O)C=C[C@@]4(C)[C@]3(F)[C@H](O)C[C@]2(C)[C@@]1(O)C(=O)CO,inactive
2,C[C@H](O)Cn1cnc2c1c(=O)n(C)c(=O)n2C,inactive
3,CCCCC[C@H](O)/C=C\[C@@H]1[C@H](O)CC(=O)[C@@H]1CCCCCCC(=O)O,inactive
4,CC(=C(CCOP(=O)(O)O)SC(=O)c1ccccc1)N(C=O)Cc1cnc(C)nc1N,inactive
5,NC[C@@H]1O[C@@H](O[C@H]2[C@H](O)[C@H](O[C@@H]3O[C@H](CO)[C@@H](O)[C@H](N)[C@@H]3O)[C@@H](N)C[C@H]2N)[C@H](N)C[C@@H]1O,inactive
6,CCc1c(C)[nH]c2c1C(=O)[C@H](CN1CCOCC1)CC2,inactive
7,CC[C@H](C)[C@H](N)C1=N[C@H](C(=O)N[C@@H](CC(C)C)C(=O)N[C@@H](CCC(=O)O)C(=O)N[C@@H](C(=O)N[C@H]2CCCCNC(=O)[C@@H](CC(N)=O)NC(=O)[C@@H](CC(=O)O)NC(=O)[C@@H](Cc3cnc[nH]3)NC(=O)[C@@H](Cc3ccccc3)NC(=O)[C@@H]([C@@H](C)CC)NC(=O)[C@@H](CCCN)NC2=O)[C@@H](C)CC)CS1 ({Ileψ(thiazoline)Cys}-LE[d(aIle)]K[dOrn][d(aIle)][dF][dH][dD][dN]; lactam 4-C),inactive
8,O=C(N/N=C\c1ccc([N+](=O)[O-])o1)c1ccc(O)cc1,5.73 µM (active)
9,C[C@@H](CNC1CCCCC1)OC(=O)c1ccccc1,5.73 µM (active)
10,CCOC(=O)O[C@@H](C)OC(=O)[C@@H]1N2C(=O)[C@@H](NC(=O)[C@@H](N)c3ccccc3)[C@H]2SC1(C)C,inactive
11,Cc1ccsc1/C=C\C1=NCCCN1C,inactive
12,O=C(O)COCCN1CCN([C@@H](c2ccccc2)c2ccc(Cl)cc2)CC1,inactive
13,C#C[C@]1(O)CC[C@@H]2[C@H]3CCC4=CCCC[C@@H]4[C@@H]3CC[C@@]21C,inactive
14,CC1(C)[C@@H](OC(=O)CCC(=O)O)CC[C@@]2(C)[C@H]1CC[C@@]1(C)[C@H]2C(=O)C=C2[C@H]3C[C@](C)(C(=O)O)CC[C@]3(C)CC[C@@]21C,inactive
15,C[C@H](CCC(=O)O)[C@H]1CC[C@@H]2[C@@H]3[C@@H](O)C[C@H]4C[C@@H](O)CC[C@@]4(C)[C@H]3CC[C@@]21C,inactive
16,CN1CCO[C@H](c2ccccc2)c2ccccc2C1,inactive
